# Laboratory results taken from PubChem BioAssay AID2557 (NMMLSC, 2010).
# In all, about 330,000 compounds went through this assay and about 650 (0.2%) were called active. For the sample, actives were picked, then their nearest neighbours and some compounds at random. A number with no mark means an inactive call. Rule as the data show it: active = inhibition above about 50%; inactive = the rest.
# Target: Integrin alpha-4 (Homo sapiens) (UniProt P13612)
# Experiment: VLA-4 integrin binding inhibitors – MLPCN library, flow cytometry, VLA-4 expressing cells, VLA-4 allosteric modulator project, primary screen (AID 2557)
# Conditions: ligand binding flow cytometry, active compounds read high, about 7 µM as worked out from the volumes in the protocol
# Sequence of Integrin alpha-4 (Homo sapiens) (P13612 whole entry, looked up): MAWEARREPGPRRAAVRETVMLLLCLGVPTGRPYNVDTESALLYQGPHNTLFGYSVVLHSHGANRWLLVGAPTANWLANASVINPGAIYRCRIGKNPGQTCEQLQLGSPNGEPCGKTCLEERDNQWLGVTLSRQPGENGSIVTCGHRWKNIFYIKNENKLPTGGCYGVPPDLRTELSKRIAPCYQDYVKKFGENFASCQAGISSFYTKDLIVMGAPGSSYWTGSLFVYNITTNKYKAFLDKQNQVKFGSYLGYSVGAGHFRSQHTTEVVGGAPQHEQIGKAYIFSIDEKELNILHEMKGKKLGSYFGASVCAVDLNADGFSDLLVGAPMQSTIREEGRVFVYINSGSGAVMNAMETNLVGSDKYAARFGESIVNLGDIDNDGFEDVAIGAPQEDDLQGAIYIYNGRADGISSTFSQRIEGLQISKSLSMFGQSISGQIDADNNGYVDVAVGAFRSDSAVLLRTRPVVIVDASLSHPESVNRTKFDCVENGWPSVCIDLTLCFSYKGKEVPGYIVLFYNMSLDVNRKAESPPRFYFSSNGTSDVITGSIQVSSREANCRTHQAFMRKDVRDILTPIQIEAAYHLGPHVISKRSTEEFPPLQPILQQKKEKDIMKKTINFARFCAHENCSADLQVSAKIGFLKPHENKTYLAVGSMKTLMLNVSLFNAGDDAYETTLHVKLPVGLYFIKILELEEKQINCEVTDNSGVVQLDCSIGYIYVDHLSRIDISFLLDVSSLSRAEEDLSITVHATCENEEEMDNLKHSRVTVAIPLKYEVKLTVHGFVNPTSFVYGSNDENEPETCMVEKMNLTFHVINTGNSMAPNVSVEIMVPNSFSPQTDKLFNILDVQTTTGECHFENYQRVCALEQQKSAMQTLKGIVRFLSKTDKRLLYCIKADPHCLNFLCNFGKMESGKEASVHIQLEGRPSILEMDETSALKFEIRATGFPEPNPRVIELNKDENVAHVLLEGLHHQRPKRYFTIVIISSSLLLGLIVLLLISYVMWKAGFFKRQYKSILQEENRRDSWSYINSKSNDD
row,SMILES,inhibition
1,Cc1cc2cc3c(N)[nH]nc3nc2cc1C,10.6%
2,COc1ccc(CCNC(=O)CCC(=O)NC2CCCCC2)cc1OC,4.77%
3,CC(C)C[C@@H](CO)N1CCN(Cc2ccc(O)cc2)CCC1=O,25.2%
4,CC1(C)Cc2cccc(OCC(=O)N3CCN(c4ccc([N+](=O)[O-])cc4)CC3)c2O1,-21.6%
5,NNC(=O)COc1ccc(C2SCCS2)cc1,54.2% (active)
6,Cc1cc(C(=O)NNC(=S)NC(C)c2ccccc2)cs1 (stereo not given),6.13%
7,COc1ccccc1N1CCN(c2ncnc3sc(C)c(-c4ccccc4)c23)CC1,-10.6%
8,Cc1ccc(N(CC(O)CN2CCCC2)S(=O)(=O)c2ccccc2)cc1 (stereo not given),4.52%
9,O=C(NN1C(=O)C2C3C=CC(C4CC34)C2C1=O)c1ccc(Cl)cc1 (stereo not given),0.6%
10,CCOC(=O)c1sc(NC(=O)CSc2nc(O)c(Cc3ccccc3)c(=O)[nH]2)nc1C,2.73%
11,COc1cc(OC)cc(C(=O)NCC(=O)N2CCCCCCC2)c1,2.18%
12,Cc1ccc2nc(SCc3cn4c(C)cc(C)nc4n3)[nH]c2c1,9.58%
13,Cc1c(CN2CCC(CO)(CCOc3ccccc3)CC2)[nH]c2ccc(Cl)cc12,54.3% (active)
14,O=C(O)CC(Cc1ccccc1)C(=O)Nc1ccc([N+](=O)[O-])cc1 (stereo not given),-9.76%
15,O=c1[nH]nc(SCCS(=O)(=O)c2ccc(F)cc2)n1-c1ccccc1C(F)(F)F,3.05%
16,COC(=O)[C@@H]1C[C@H]2CC[C@H](O)C[C@H]2N1Cc1ccc(N2CCN(C)CC2)cc1,-1.75%
17,Cc1cnc(NC(=O)CSc2nnc(C)s2)s1,58.3% (active)
18,O=C(O)CSCC(=O)Nc1ccc(C(F)(F)F)cc1,4.49%
19,OCC1(CCOc2ccccc2)CCN(Cc2cn[nH]c2-c2ccccc2)CC1,0.87%
20,COc1ccccc1CNC(=O)c1ccc(Cl)c(S(=O)(=O)N2CCCC2)c1,4.64%
21,O=C(CN1CCOCC1)Nc1cccc([N+](=O)[O-])c1,-3.87%
22,CCOCCCN(C(=O)Cn1nnc(-c2ccc(OC)c(OC)c2)n1)C(CC)C(=O)NC1CCCC1 (stereo not given),4.18%
23,COCC1CCCN(Cc2nc(-c3ccc4c(c3)OCO4)no2)C1 (stereo not given),9.31%

row,SMILES,inhibition
1,Cc1ccc(S(=O)(=O)N(Cc2ccccc2)c2ccccn2)cc1[N+](=O)[O-],6.28%
2,CCOc1cc(NC(=S)NCCCN(C)C)c(OCC)cc1NC(=O)C1CC1,-0.39%
3,CC/C(O)=C1\C(=O)CC(C)(C)CC1=NCCc1nc2ccccc2[nH]1,55.8% (active)
4,CCNC(=S)NNC(=O)Cc1ccccc1,94.9% (active)
5,CC(=O)NCC(=O)N(C)C(C(=O)Nc1ccc2c(c1)OCCO2)c1ccccc1 (stereo not given),14.2%
6,CN1CCN(C(=O)Cn2c(C(F)(F)F)nc3ccccc32)CC1,5.72%
7,Cc1cc(C)nc(SCc2nnc(SCC(=O)OC3CCCCC3)o2)n1,-6.47%
8,COc1cccc(N2C(=O)CC(N3CCc4ccccc4C3)C2=O)c1 (stereo not given),-4.39%
9,O=C(CSc1nnc(-c2ccco2)n1-c1ccccc1)NCCc1ccccc1,4.12%
10,Cc1ccc(NC(=O)Nc2cccnc2)cc1,2.64%
11,COc1ccc(-n2ncc3c2CC(C)(C)CC3NC(=O)CCc2c(C)nn(C)c2C)cc1 (stereo not given),4.43%
12,Cc1ccc(-c2cc(N)on2)cc1,19.5%
13,O=C(Cn1cc2c(n1)CCCCC2)NCCN1CCOCC1,-8.14%
14,CC(C)(C)NC(=O)NC(=O)COC(=O)Cn1c(C(F)(F)F)nc2ccccc21,60.1% (active)
15,Cc1cc(C(=O)NNS(=O)(=O)c2ccccc2C(F)(F)F)nn1C(C)(C)C,2.36%
16,OCC[C@H]1C[C@H](O)[C@@H](O)[C@]2(CCc3ccccc3O2)O1,-21%
17,CC1(C)S[C@@H]2[C@H](N=CN3CCCCCC3)C(=O)N2[C@H]1C(=O)O,4.34%
18,Cc1noc(COc2ccccc2OCc2onc(C)c2Cl)c1Cl,-0.81%
19,CC(C)Cn1cnc2c1c(=O)n(CC(O)c1ccccc1)c(=O)n2CC(C)C (stereo not given),-0.03%
20,O=C(c1cc2ccccc2o1)N1CCN(S(=O)(=O)c2ccc(Cl)s2)CC1,2.54%
21,COc1ccccc1N(C(=O)Cn1nnc2ccccc21)C(C(=O)NCc1ccco1)c1ccc(C)o1 (stereo not given),14%
22,CCOC(=O)c1ccc(N2C(=O)CC(N3CCN(C(=O)c4ccccc4)CC3)C2=O)cc1 (stereo not given),2.59%
23,O=C(Nc1ccc(F)c(Cl)c1)C1CCN(S(=O)(=O)c2cccnc2)CC1,12.9%

row,SMILES,inhibition
1,O=C(NCc1nnc(SCC(=O)N2CCC(Cc3ccccc3)CC2)o1)c1ccco1,-6.21%
2,C=CCSc1nnc2c(n1)-c1cccc3cccc-2c13,-4.2%
3,O=C(COc1ccc(S(=O)(=O)NCCc2ccccc2)cc1)N1CCCC1,3.9%
4,CCc1ccc2c(c1)C1(NN=C(c3ccccc3)S1)C(=O)N2 (stereo not given),92.2% (active)
5,Cc1cccc(N(CC(O)CN(C)C)S(=O)(=O)c2ccccc2)c1 (stereo not given),2.19%
6,Cc1cccc(OCCCC(=O)Nc2ccc(S(=O)(=O)N3CCCC3)cc2)c1,6.35%
7,O=C(Nn1c(-c2ccccc2)nc2ccccc2c1=O)c1ccc([N+](=O)[O-])cc1,52% (active)
8,CC(=O)NC12CC3CC(C1)CC(C(=O)N1CCN(S(=O)(=O)c4cccs4)CC1)(C3)C2,49.5% (active)
9,Cc1cc(C)cc(C(=O)NCC(=O)OCC(=O)N2CCCCC2)c1,51.9% (active)
10,COc1cccc(N(C(=O)c2snc(C(N)=O)c2N)C(C(=O)NCC2CCCO2)c2c[nH]c3ccccc23)c1 (stereo not given),-8.82%
11,CSCc1cc(N(C)C)nc(SCc2ccc(Cl)cc2Cl)n1,-0.25%
12,CC(=O)N1CCc2cc(S(=O)(=O)Nc3ccccc3N3CCN(C)CC3)ccc21,54% (active)
13,CC1(C)CC(=O)C(N=Nc2c(F)cccc2F)=C(O)C1,6.6%
14,CC1=C(C/C=C(\C)CCCC(C)CCCC(C)CCCC(C)C)C(=O)c2ccccc2C1=O (stereo not given),-3.08%
15,Brc1cc(Br)c(Oc2cc(Br)c(Br)cc2Br)cc1Br,11.2%
16,COCCN1C(=O)C(=O)/C(=C(/O)c2ccc(S(=O)(=O)N3CCCCC3)cc2)C1c1ccc(OC)c(OC)c1 (stereo not given),-2.1%
17,O=C(CN1C(=O)NC2(CCCCC2)C1=O)NCCc1c[nH]c2ccccc12,4.17%
18,Cn1cc(CN2CCC(C(O)CCc3ccccc3)CC2)c(-c2ccccc2F)n1 (stereo not given),-11.7%
19,COc1cccc(CCNC(=O)c2cccc(NC(=O)C3=C(C)OCCS3)c2)c1,4.07%
20,Cc1cc(C(=O)OCC(=O)Nc2ccccc2Cl)c(C)o1,-2.15%
21,COc1cccc(NC(=O)Nc2nnc(N3CCCCC3C)s2)c1 (stereo not given),-3.47%
22,COc1nc(OC)nc(N(C)CCO)n1,12.5%
23,COC(=O)N/N=C/c1cn(CCCOc2ccc(C)cc2)c2ccccc12,1.98%

row,SMILES,inhibition
1,Cc1cccc(C)c1N1CCN(S(=O)(=O)N2CCCCC2)CC1,-7.93%
2,COc1ccc(N=C2SC(C(=O)Nc3ccc(F)cc3)CC(=O)N2C)cc1 (stereo not given),5.98%
3,CCNC(=S)NNC(=O)C1CCN(Cc2ccccc2)CC1,8.74%
4,CCOP(=O)(OCC)C(Nc1ccc([N+](=O)[O-])cc1)c1ccc(Cl)cc1 (stereo not given),-0.81%
5,Cc1cc(C(=O)OC(C)C(=O)Nc2cccc(S(=O)(=O)N3CCOCC3)c2)c(C)o1 (stereo not given),5.58%
6,CCc1ccc(NC(=O)Cn2nc(C)c([N+](=O)[O-])c2C)cc1,-5.52%
7,CCn1c(/C=N/NC(=O)c2ccc(OC)cc2)nc2ccccc21,-11%
8,Cc1ccc(/C=C/C(=O)OCC(=O)NCc2ccc(Cl)cc2)o1,50.7% (active)
9,O=C(c1cccnc1)N1CCN(S(=O)(=O)c2cccs2)CC1,0.7%
10,CC1CC(C)CN(S(=O)(=O)c2cccc(C(=O)N3C(=O)c4cccc(N)c4C3=O)c2)C1 (stereo not given),3.91%
11,O=C(CN1CCC(NC(=O)Nc2ccccc2)CC1)Nc1cccc([N+](=O)[O-])c1,50.6% (active)
12,Cc1cc(N2CCCC2=O)cc(C)c1S(N)(=O)=O,14.9%
13,CC(=NCc1ccc2c(c1)OCO2)C1=C(O)c2ccccc2C1=O,3.18%
14,S=C(Nc1cccnc1)Nc1ccccn1,52.3% (active)
15,CC1O[C@@H](OC2C(O)C(C)O[C@H](OC(=O)[C@]34CCC(C)(C)C[C@H]3C3=CCC5[C@@]6(C)CC(O)C(O[C@@H]7OC(CO)C(O)[C@@H](O)[C@@H]7O)[C@@](C)(C(=O)O)C6CC[C@@]5(C)[C@]3(CO)CC4)C2O[C@H]2OC(C)[C@@H](O[C@@H]3OCC(O[C@@H]4OC(CO)C(O)[C@H](O)C4O)[C@@H](O)[C@@H]3O)[C@H](O)C2O)C(O)C(O)C1O (stereo not given in full),-0.38%
16,CC(=O)N1CCc2cc(S(=O)(=O)NC3CCCCC3)ccc21,-5.2%
17,Cc1nnc(SCC(=O)Nn2cnnc2)s1,-1.38%
18,O=C(Nc1ncccc1O)c1ccc(C(=O)c2ccccc2)cc1,16.6%
19,CN(c1ccccc1)S(=O)(=O)c1ccc(Cl)c(C(=O)OCC(=O)NCc2ccco2)c1,17.3%
20,O=C(CCNC(=O)c1ccccc1Cl)NN=Cc1ccco1,4.92%
21,Cc1ccc(CNC(=O)CCCNC(=O)c2ccc(Cl)cc2)n1C,-1.01%
